Screens deposited in PubChem by several laboratories.
Rows were chosen to be rich in hits. Some 4.2% of all compounds tested hit in one or more screens of this group.
esBAF inh: inhibitors of esBAF chromatin remodeling in mouse ES cells | 350,000 compounds, 2% hits | AID 602393 | Bmi1-luciferase knock-in reporter, 24 h; 100% = twice the neutral-well signal | reporter increase, % at 12.5 µM; in the data active means activation above about 40%;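 further: a rise in the Bmi1 reporter signal indicates esBAF inhibition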
hgDAF12 agonist: hgDAF-12 agonism, primary luciferase screen | HEK293 GAL4-hgDAF12 UAS-luciferase reporter, agonist luminescence; normalized to butyrate control | activation, % at 6.8 µM | 370,000 compounds, 1.8% hits;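 active means activation above a cutoff set at the mean of all screened compounds plus 3 SD, cut at about 10% in these data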
Wnt bcat act: activates Wnt/beta-catenin signaling in a reporter cell assay; activation, % at 9.35 µM; 300,000 compounds, 1.2% hits; activator, plate reader; in the data active means activation above about 30%, passing the limit was not always enough
DAX1 inh: DAX1 (NR0B1) inhibition, primary screen; HEK293T StAR-luciferase reporter, SF-1/DAX-1 repression relief; inhibition, % at 6.8 µM; 370,000 compounds, 1.1% hits; AID 652010;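 active means inhibition above the mean over all tested compounds plus 3 SD, cut at about 3.6% in these data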;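 further: higher inhibition means more luminescence from relief of DAX-1 repression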
ssDAF12 agonist: S. stercoralis DAF-12 activation, primary screen. HEK293 ssDAF-12/GRIP1 lit1-tk-luc reporter, luminescence; % of 3 µM dafachronic acid response. activation, % at 6.8 µM. 370,000 compounds, 1% hits. AID 652126;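 active means activation above the mean over all tested compounds plus 3 SD, cut at about 0.9% in these data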
hcDAF12 agonist: H. contortus DAF-12 activation, primary screen; HEK293 hcDAF-12 lit1-tk-luc reporter, luminescence; 0% DMSO, 100% Δ7-dafachronic acid; activation, % at 6.8 µM; 370,000 compounds, 1.4% hits;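 active means activation above the mean of all tested compounds plus 3 SD, cut at about 5.5% in these data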
DAX1 conf: NR0B1 (human) inhibition, confirmation. shares compounds with DAX1 inh. HEK293T StAR-promoter luciferase reporter, SF-1/DAX-1 repression. inhibition, % at 6.8 µM. 2,400 compounds, 87% hits. AID 652134;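 active means inhibition above the average of every tested compound plus 3 SD, cut at about 3.8% in these data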;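 further: active compounds raise luminescence by relieving repression of the StAR reporter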
Target sequence (P51843 whole entry, looked up): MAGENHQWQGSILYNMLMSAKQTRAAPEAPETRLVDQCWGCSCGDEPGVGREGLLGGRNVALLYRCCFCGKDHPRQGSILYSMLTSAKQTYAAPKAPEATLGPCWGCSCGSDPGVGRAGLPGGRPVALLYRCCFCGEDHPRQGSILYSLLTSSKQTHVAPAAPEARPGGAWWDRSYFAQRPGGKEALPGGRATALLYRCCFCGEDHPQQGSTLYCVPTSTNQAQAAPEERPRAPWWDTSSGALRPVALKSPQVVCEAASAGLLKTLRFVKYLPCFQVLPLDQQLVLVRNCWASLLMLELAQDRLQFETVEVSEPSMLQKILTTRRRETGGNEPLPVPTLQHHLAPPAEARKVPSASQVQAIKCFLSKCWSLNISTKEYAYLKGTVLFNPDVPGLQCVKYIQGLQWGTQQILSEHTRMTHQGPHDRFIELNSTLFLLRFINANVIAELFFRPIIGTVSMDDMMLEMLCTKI
SF1 AF2mut Luc: nonselective inhibitor or artifact in SF-1 mutant DAX1 counter-screen | shares compounds with DAX1 inh | HEK293 StAR-luciferase, SF-1 AF2 mutant, luminescence | inhibition, % at 6.8 µM | 2,400 compounds, 78% hits | AID 652136;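 active means inhibition above the mean of all tested compounds plus 3 SD, cut at about 3% in these data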
Hits are given with their value; n = inactive; u = inconclusive; x = no result shown.

SMILES	esBAF inh	hgDAF12 agonist	Wnt bcat act	DAX1 inh	ssDAF12 agonist	hcDAF12 agonist	DAX1 conf	SF1 AF2mut Luc
C[C@@H]1CN([C@@H](C)CO)S(=O)(=O)c2ccc(-c3cccc(F)c3)cc2O[C@H]1CN(C)C(=O)C1CC1	n	x	x	x	x	x	x	x
CCOC1=C2CN(S(=O)(=O)c3ccc(C)cc3)[C@@H](c3cccs3)C[C@H]2[C@H]2C(=O)N(c3ccccc3)C(=O)[C@H]2C1	n	n	n	4.5	n	n	n	n
O=C1c2ccccc2C(=O)N1CCCc1c[nH]c2ccccc12	x	n	x	n	n	n	x	x
O=C(NCC1(N2CCCCC2)CCCCC1)c1ccc(NS(=O)(=O)c2ccccc2)cc1	n	n	n	8.9	n	n	9.0	5.6
CCN(C(=O)c1cc2c(=O)n3ccccc3nc2n1C)C1CCCCC1	n	n	n	4.9	n	n	4.6	n
O=C(CSc1ccccn1)Nc1ccc2c(c1)CCC2	77	n	x	5.0	n	n	7.2	5.5
C[C@@H]1CN([C@H](C)CO)C(=O)c2cccc(NC(=O)C3CCOCC3)c2O[C@@H]1CN(C)S(C)(=O)=O	n	x	x	x	x	x	x	x
COc1ccccc1S(=O)(=O)N[C@H]1CC[C@@H](CCNC(=O)C2CC2)O[C@H]1CO	n	x	x	x	x	x	x	x
CCC1CCc2sc(C(=O)NCC3CCCO3)cc2C1 (configuration not stated)	66	11	55	10	n	n	7.3	3.5
CC(C)C1Oc2ccccc2C(=O)N(CC(=O)c2ccc3c(c2)OCCO3)C1=O (configuration not stated)	71.4	n	33.4	7.6	n	n	13.6	8.8
CO[C@H]1CC[C@H]2CCN(C)C(=O)C[C@@H](c3ccccc3)CN(C)C(=O)c3cccc(C#N)c3OC[C@H]1O2	n	x	x	x	x	x	x	x
CN(CC(=O)Nc1cccc(F)c1)C(=O)c1cn2ccccc2n1	n	n	n	n	n	n	x	x
COc1cc(C(=O)c2cc3c(cc2C)OCO3)cc(OC)c1OC	n	n	n	6.5	n	n	13	n
Cc1ccc(S(=O)(=O)N(C)C[C@@H]2OCCCC[C@H](C)Oc3ccc(NC(=O)Nc4ccc(F)cc4)cc3C(=O)N([C@@H](C)CO)C[C@@H]2C)cc1	n	x	x	x	x	x	x	x
COC(=O)C1CCN(C(=O)COC(=O)/C=C/c2ccc(O)c(OC)c2)CC1	n	n	n	8.5	n	n	n	n
CO[C@@H]1CN(C)C(=O)c2ccc(NC(C)=O)cc2OC[C@H](C)N(C(=O)C2CCCCC2)C[C@H]1C	n	x	x	x	x	x	x	x
Fc1cccc(/C=N/Nc2ccccn2)c1	x	n	n	n	n	n	x	x
Cc1c(C(=O)OCC(=O)NCc2ccco2)oc2ccccc12	n	n	n	4.5	n	n	n	n
O=C1NC(c2ccc3c(c2)OCO3)Nc2ccccc21 (configuration not stated)	n	n	n	n	n	n	x	x
Cn1cccc1C(=O)OCC(=O)Nc1ccc2c(c1)OCCO2	x	11	49	7.1	n	n	12	7.0
CN1CCN(c2ccc(NC(=O)c3ccc4ccccc4c3)cc2)CC1	n	n	n	8.2	n	n	10	n
C[C@H]1CN([C@@H](C)CO)C(=O)c2cccc(NC(=O)c3cnccn3)c2O[C@@H]1CN(C)Cc1ccccc1	n	x	x	x	x	x	x	x
C[C@H]1CN([C@@H](C)CO)S(=O)(=O)c2ccc(C3=CCCC3)cc2O[C@@H]1CN(C)C(=O)c1ccccn1	n	x	x	x	x	x	x	x
CCOC(=O)c1sc(NC(=O)CSc2nccn2C)nc1C	n	n	n	5.7	n	n	6.8	4.8
Cc1cc(C)c2cc3c(N)c(C(=O)N4CCOCC4)sc3nc2c1	x	n	n	n	n	n	x	x
SMILES	esBAF inh	hgDAF12 agonist	Wnt bcat act	DAX1 inh	ssDAF12 agonist	hcDAF12 agonist	DAX1 conf	SF1 AF2mut Luc
C[C@H](NC(=O)C[C@H]1C[C@@H]2c3cc(NC(=O)C4CCC4)ccc3O[C@@H]2[C@H](CO)O1)c1ccccc1	n	x	x	x	x	x	x	x
Cc1nn(-c2ccccc2)c(Cl)c1/C=N/NC(=O)c1ccn[nH]1	n	13	n	14	n	5.8	8.8	5.8
CCn1ccc(C(=O)Nc2ncc(C)s2)n1	n	n	u	8.9	n	n	9.4	4.4
Cc1cc(C)nc(SCc2csc(-c3ccccc3)n2)n1	x	11	x	5.2	n	n	12	6.3
COc1ccccc1NC(=O)Nc1ccc2c(c1)CCC2	x	n	n	8.1	n	n	6.3	4.9
O=C(C[C@@H]1CC[C@H]2[C@@H](COC[C@@H](O)CN2C(=O)c2cccnc2)O1)NC1Cc2ccccc2C1	n	x	x	x	x	x	x	x
COc1cc(/C=C/c2ccc3cccc([N+](=O)[O-])c3n2)ccc1OCC#N	n	n	x	n	n	n	x	x
C[C@@H]1CCCCO[C@H](CN(C)S(=O)(=O)c2cccs2)[C@@H](C)CN([C@H](C)CO)C(=O)c2cc(NC(=O)Nc3ccc(C(F)(F)F)cc3)ccc2O1	n	x	x	x	x	x	x	x
O=C(COc1ccc(Cl)cc1Cl)NC(=O)NC1CCCC1	48	12	n	5.0	n	n	4.1	n
Cc1ccc(C(=O)N2CCN(c3ccc(NC(=O)c4cc(C)cc(C)c4)cc3)CC2)cc1	x	n	n	n	n	n	x	x
COc1ccc2oc(C(=O)Nc3nnc(C)s3)c(C)c2c1	n	11	34	10	n	n	16	5.9
COc1ccccc1NC(=O)N[C@@H]1C=C[C@@H](CC(=O)N[C@@H](C)c2ccccc2)O[C@H]1CO	n	x	x	x	x	x	x	x
O=C(C[C@@H]1C[C@@H]2c3cc(NC(=O)Nc4ccccc4F)ccc3O[C@@H]2[C@H](CO)O1)NCc1ccncc1	n	x	x	x	x	x	x	x
CC(=O)c1c(C)[nH]c(C(=O)Nc2cc(C)ccc2C)c1C	n	n	n	n	n	n	x	x
COc1ccc(N=[N+]([O-])c2ccc(OC)cc2)cc1	n	n	n	7.9	n	n	15.9	6.8
C[C@@H]1CCCCO[C@H](CN(C)S(=O)(=O)c2cccs2)[C@H](C)CN([C@@H](C)CO)C(=O)c2cc(NS(=O)(=O)c3ccc(F)cc3)ccc2O1	n	x	x	x	x	x	x	x
